Results published in PubChem BioAssay (NCATS).
Inconclusive results are not listed. Calls of active or inactive are those of the source. Unless noted, the call rests on the fitted dose curve; in most records, active means well fitted curve in the direction sought with a large enough effect; inconclusive means small, poorly fitted or top-dose-only effect, or another doubt; inactive means no such curve, though single readings can be large; an effect the other way counts as inactive or inconclusive.

Legend:
[1] = qHTS for Inhibitors of the vitamin D receptor (VDR): Hit Validation using a Texas Red Assay (AID 602201); further: on the % scale 0 is the no-effect control and ±100 the full control effect
Summary of the method: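 After a 2-hour room-temperature incubation, polarization of Texas-Red emission was read (Ex 595 nm/Em 615 nm). Final mix contained 7 nM Texas Red, 1.5 uM VDR-LBD and LG19078.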

[2] = molecular target: Rap guanine nucleotide exchange factor 3 (Homo sapiens) (UniProt O95398); assay: Confirmatory qHTS for antagonist of cAMP-regulated guanine nucleotide exchange factor 3 (EPAC1) (AID 1645880); settings: EPAC1 Rap1B-BODIPY-GDP exchange, fluorescence; activity, negative = inhibition: at 115 µM (top of the series); further: nearly all actives have a fitted effect of over 55% in size; further: potency means the concentration at half of the fitted maximal effect;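 on activity, negative = inhibition: plate controls were DMSO only for no effect and full effect of the ATA control for full effect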
Sequence of Rap guanine nucleotide exchange factor 3 (Homo sapiens) (O95398 whole entry, looked up): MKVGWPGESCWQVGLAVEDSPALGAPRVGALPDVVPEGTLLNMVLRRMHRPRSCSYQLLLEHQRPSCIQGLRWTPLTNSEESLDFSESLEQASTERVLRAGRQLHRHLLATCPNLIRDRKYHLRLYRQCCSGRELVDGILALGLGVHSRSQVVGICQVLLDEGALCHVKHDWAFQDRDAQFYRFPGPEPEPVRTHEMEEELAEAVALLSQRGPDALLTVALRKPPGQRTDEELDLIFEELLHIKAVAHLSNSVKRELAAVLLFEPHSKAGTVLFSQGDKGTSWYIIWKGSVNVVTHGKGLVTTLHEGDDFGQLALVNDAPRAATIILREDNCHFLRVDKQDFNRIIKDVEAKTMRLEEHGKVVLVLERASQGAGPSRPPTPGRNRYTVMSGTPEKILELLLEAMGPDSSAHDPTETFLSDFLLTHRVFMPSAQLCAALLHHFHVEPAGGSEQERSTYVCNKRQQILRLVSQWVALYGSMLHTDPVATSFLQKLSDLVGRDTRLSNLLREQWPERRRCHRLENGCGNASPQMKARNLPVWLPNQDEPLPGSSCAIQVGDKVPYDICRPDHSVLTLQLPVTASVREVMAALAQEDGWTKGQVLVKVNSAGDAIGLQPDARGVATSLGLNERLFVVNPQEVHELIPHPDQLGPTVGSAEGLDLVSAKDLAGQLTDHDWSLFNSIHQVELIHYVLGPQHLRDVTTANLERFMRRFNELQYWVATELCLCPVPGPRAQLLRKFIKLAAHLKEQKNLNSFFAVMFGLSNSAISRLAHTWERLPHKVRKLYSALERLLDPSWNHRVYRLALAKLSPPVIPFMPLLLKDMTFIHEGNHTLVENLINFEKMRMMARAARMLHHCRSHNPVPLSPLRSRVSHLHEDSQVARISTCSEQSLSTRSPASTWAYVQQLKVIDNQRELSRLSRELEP
Summary of the method: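 Released BODIPY-GDP fluoresces less than Rap1-bound BODIPY-GDP; the signal is followed at 480/540 nm at 5-min intervals over 30 min, after 5 min at room temperature. Reactions contain 100 nM EPAC1, 250 nM RAP1B-BODIPY-GDP and 50 uM GDP; results are normalized to ATA and DMSO.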

[3] = molecular target: Rap guanine nucleotide exchange factor 3 (Homo sapiens) (UniProt O95398); assay: Confirmatory qHTS for agonist of cAMP-regulated guanine nucleotide exchange factor 3 (EPAC1) (AID 1645881); further: nearly all actives have a fitted effect of over 75% in size; further: potency means the concentration at half of the fitted maximal effect;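 on activation: EPAC1 catalysed release of BODIPY-GDP from Rap1B seen as fluorescence loss; 100% = effect of cAMP agonist control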
[4] = molecular target: Rap guanine nucleotide exchange factor 4 (Homo sapiens) (UniProt Q8WZA2); assay: Confirmatory qHTS for agonist of cAMP-regulated guanine nucleotide exchange factor 4 (EPAC2) (AID 1645884);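 further: nucleotide exchange releases bodipy-GDP from Rap1 and this lowers its fluorescence; nearly all actives have a fitted effect of over 65% in size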; further: potency means the concentration at half of the fitted maximal effect
Sequence of Rap guanine nucleotide exchange factor 4 (Homo sapiens) (Q8WZA2 whole entry, looked up): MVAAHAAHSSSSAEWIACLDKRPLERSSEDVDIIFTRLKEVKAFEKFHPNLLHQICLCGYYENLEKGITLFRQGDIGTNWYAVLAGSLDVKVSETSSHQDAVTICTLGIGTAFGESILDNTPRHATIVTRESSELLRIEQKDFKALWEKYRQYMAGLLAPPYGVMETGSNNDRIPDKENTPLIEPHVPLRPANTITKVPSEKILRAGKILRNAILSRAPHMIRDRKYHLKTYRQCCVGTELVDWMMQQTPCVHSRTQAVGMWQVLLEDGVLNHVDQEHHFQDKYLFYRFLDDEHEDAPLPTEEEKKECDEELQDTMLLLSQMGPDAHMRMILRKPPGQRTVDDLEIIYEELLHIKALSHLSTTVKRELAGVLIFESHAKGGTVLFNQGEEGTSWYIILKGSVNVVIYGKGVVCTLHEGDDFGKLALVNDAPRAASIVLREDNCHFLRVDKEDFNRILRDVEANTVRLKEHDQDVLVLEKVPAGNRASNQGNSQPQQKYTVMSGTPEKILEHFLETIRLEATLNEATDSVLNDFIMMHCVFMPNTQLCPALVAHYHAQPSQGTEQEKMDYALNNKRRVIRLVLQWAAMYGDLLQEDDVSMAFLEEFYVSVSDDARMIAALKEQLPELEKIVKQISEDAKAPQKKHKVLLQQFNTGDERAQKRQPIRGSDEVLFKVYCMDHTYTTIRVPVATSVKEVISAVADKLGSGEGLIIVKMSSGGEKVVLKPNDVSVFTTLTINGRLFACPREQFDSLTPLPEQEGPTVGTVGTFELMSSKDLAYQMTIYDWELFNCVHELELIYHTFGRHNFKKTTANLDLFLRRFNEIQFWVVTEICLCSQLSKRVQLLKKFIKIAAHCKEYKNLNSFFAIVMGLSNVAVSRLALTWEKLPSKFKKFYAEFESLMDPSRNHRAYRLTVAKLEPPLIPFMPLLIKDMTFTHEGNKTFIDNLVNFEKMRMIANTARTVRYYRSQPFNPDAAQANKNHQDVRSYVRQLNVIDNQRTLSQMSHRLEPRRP

[5] = molecular target: Rap guanine nucleotide exchange factor 4 (Homo sapiens) (UniProt Q8WZA2); assay: Confirmatory qHTS for antagonist of cAMP-regulated guanine nucleotide exchange factor 4 (EPAC2) (AID 1645885); further: nearly all actives have a fitted effect of over 25% in size; further: potency means the concentration at half of the fitted maximal effect
[6] = molecular target: Rap guanine nucleotide exchange factor 3 (Homo sapiens) (UniProt O95398); assay: Counterscreen qHTS for antagonist of cAMP-regulated guanine nucleotide exchange factor 3 (EPAC1) (AID 1645888); further: % of control where 0% means no effect
Summary of the method: (§1)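 Rap1B-BODIPY-GDP 250 nM + GDP 50 uM; cpds 7-pt, final 9.74 nM–152 uM (activator mode) or from 7.32 nM upwards (inhibitor mode); RT; FI 480/540 nm at 5 and 30 min, then ± cAMP, reread.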

[7] = molecular target: Rap guanine nucleotide exchange factor 3 (Homo sapiens) (UniProt O95398); assay: Counterscreen qHTS for agonist of cAMP-regulated guanine nucleotide exchange factor 3 (EPAC1) (AID 1645889); further: nearly all actives have a fitted effect of over 40% in size; further: potency means the concentration at half of the fitted maximal effect; on activation: % of control where 0% means no effect
Summary of the method: as §1

[8] = AP1 Signaling Pathway (AID 357; active means well fitted curve in either direction with a large enough effect, not every such curve was filed as active;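 further: ME-180 reporter cells stimulated with EGF at its EC50 level; on the % scale 0 is the no-effect control and ±100 the full control effect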); settings: ME-180 (cervical carcinoma) AP-1-bla reporter, EGF-induced, beta-lactamase ratio, 5 h; at 7.69 µM (top of the series) unless noted
Summary of the method: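 Modulation of EGF-driven AP-1 transcription was assessed with a beta-lactamase reporter in ME-180 cells. Compound and EC50 EGF were co-incubated 5 hours at 37 °C before 2.5-hour CCF4 loading at room temperature and dual-emission reading.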

[9] = NFAT Signaling Pathway (AID 444; active means well fitted curve in either direction with a large enough effect, not every such curve was filed as active;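 further: carbachol stimulus at about its EC50 of 1 µM final; on the % scale 0 is the no-effect control and ±100 the full control effect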); settings: Jurkat NFAT-bla M1, carbachol, beta-lactamase ratio, 5 h; at 7.69 µM (top of the series) unless noted
Summary of the method: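 Read-out: CCF4 FRET ratio (460 nm/530 nm) after 1 h RT dye loading, used for %activity and AC50 from titration series. Cells: Jurkat NFAT-β-lactamase/M1 line, treated with compound plus 1 uM carbachol for 5 h, 37 °C.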

[10] = Stat Signaling Pathway (AID 446; active means well fitted curve in either direction with a large enough effect, not every such curve was filed as active;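 further: ME-180 cervical cancer cells given 40 pM IL-6 alongside compound; SIE-controlled beta-lactamase reporter measured as 460/530 nm FRET emission ratio; on the % scale 0 is the no-effect control and ±100 the full control effect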)
Summary of the method: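 Normalization used AC90 stimulation (300 pM IL-6) and AC90 inhibition (125 nM pan-JAK inhibitor at 40 pM IL-6). The underlying signal is SIE-driven beta-lactamase in ME-180 cells after 5 h IL-6 exposure with compound.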

[11] = molecular target: Glucocorticoid receptor (Homo sapiens) (UniProt P04150); assay: GR-GFP Redistribution (AID 450;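 active means compounds whose dose series gives a full or clear partial fitted curve of increased nuclear translocation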; further: potency means the concentration at half of the fitted maximal effect); settings: U2OS GR-GFP nuclear translocation, laser cytometry, 2 h
Sequence of Glucocorticoid receptor (Homo sapiens) (P04150 whole entry, looked up): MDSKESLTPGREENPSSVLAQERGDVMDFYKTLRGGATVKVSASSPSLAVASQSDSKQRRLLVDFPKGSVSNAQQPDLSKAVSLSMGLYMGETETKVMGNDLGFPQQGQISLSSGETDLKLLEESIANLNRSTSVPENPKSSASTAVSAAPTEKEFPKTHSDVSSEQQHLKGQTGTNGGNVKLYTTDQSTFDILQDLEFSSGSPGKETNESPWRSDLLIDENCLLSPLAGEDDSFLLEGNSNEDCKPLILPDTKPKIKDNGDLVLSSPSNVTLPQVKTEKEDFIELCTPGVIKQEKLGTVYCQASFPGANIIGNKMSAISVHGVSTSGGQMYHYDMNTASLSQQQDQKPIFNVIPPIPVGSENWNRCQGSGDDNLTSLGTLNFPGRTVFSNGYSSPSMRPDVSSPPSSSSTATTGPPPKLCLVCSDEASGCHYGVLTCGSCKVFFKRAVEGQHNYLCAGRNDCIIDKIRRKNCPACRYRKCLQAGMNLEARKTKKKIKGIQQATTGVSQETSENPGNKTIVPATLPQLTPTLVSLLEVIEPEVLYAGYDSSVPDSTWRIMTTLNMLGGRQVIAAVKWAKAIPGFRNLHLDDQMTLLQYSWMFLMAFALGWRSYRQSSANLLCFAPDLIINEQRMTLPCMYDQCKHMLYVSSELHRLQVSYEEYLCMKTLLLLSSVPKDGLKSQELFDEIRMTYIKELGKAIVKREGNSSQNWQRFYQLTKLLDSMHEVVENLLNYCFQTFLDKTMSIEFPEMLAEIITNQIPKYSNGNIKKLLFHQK

[12] = molecular target: Catechol O-methyltransferase (Homo sapiens) (UniProt P21964); assay: Confirmatory Screen for Target Class Profiling of Small Molecule Inhibitors of Methyltransferases (AID 1745852; calls by dose curve; further: potency means the concentration at half of the fitted maximal effect); settings: MTase-Glo luminescence, SAH detection, recombinant enzyme; measured here: COMT max response; stronger effect = lower value
Sequence of Catechol O-methyltransferase (Homo sapiens) (P21964 whole entry, looked up): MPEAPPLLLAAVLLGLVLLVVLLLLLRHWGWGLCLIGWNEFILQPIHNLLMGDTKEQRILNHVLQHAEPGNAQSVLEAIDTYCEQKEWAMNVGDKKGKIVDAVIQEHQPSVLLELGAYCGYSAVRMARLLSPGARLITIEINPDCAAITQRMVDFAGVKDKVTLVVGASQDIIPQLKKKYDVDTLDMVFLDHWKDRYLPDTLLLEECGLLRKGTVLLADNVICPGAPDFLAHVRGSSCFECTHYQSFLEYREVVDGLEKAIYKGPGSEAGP

[13] = molecular target: Guanidinoacetate N-methyltransferase (Homo sapiens) (UniProt Q14353); assay: as above; settings: activity change, negative = inhibition: at 57.3 µM (top of the series) unless noted
[14] = molecular target: Nicotinamide N-methyltransferase (Homo sapiens) (UniProt P40261); assay: as above; settings: MTase-Glo luminescence, SAH detection, recombinant enzyme; measured here: NNMT max response; stronger effect = lower value
Sequence of Nicotinamide N-methyltransferase (Homo sapiens) (P40261 whole entry, looked up): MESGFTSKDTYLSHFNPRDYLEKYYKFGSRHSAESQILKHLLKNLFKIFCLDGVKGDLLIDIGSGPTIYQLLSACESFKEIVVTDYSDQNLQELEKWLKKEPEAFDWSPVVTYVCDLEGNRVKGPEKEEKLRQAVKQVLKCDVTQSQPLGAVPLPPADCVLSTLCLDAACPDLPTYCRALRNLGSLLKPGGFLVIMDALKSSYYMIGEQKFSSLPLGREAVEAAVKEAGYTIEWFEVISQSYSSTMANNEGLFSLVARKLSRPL

[15] = molecular target: Phenylethanolamine N-methyltransferase (Homo sapiens) (UniProt P11086); assay: as above; settings: MTase-Glo luminescence, SAH detection, recombinant enzyme; measured here: PNMT max response; stronger effect = lower value
Sequence of Phenylethanolamine N-methyltransferase (Homo sapiens) (P11086 whole entry, looked up): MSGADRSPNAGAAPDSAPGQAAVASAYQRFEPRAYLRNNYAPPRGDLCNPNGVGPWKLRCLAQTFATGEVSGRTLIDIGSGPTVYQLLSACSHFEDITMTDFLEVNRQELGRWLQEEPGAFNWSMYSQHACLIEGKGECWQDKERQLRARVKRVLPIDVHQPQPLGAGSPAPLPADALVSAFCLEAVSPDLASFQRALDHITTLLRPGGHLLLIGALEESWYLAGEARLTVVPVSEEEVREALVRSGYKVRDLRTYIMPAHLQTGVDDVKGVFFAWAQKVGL

[16] = molecular target: Tumor susceptibility gene 101 protein (Homo sapiens) (UniProt Q99816); assay: qHTS Assay for Iinhibitors of HIV-1 Budding by Blocking the Interaction of PTAP/TSG101: Hit Validation (AID 651600); further: potency means the concentration at half of the fitted maximal effect; nearly all actives have a fitted effect of over 70% in size
Sequence of Tumor susceptibility gene 101 protein (Homo sapiens) (Q99816 whole entry, looked up, the tested form may be a part): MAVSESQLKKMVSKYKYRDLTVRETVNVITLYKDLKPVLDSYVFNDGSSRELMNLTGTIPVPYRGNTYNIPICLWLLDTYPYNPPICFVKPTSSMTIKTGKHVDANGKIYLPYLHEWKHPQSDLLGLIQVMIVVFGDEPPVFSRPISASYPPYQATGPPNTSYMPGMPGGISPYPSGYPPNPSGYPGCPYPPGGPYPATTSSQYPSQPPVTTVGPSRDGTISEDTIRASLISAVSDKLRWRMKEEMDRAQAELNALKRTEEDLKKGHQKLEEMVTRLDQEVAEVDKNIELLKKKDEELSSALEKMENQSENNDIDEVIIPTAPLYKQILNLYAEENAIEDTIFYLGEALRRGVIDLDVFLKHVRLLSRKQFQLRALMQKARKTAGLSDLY
Summary of the method: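 Tsg101 binding domain 10 uM + FITC-PTAP peptide 50 nM (final), 10 mM HEPES pH 7.5/0.15 M NaCl/0.01% Tween 20/3 mM EDTA/0.1 mM TCEP; 20 min RT; FP read, FITC filters.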

CC1=NOC(=O)/C1=C\c1ccc(-c2ccccc2Br)o1
active: Potency [2] 21.3 µM
inactive: Potency [1] | Potency [3] | Potency [4] | Potency [5] | Potency [6] | Potency [7]

O=C(O)CC1Sc2nc3ccccc3n2C1=O (configuration not stated)
inactive: activity change, negative = inhibition [8] 12.1% [at 17.2 µM] | activity change, negative = inhibition [9] 6.71% [at 17.2 µM] | outcome [10] | Potency [11] > 20.6 µM | Potency [2] | Potency [3] | activation [4] 10.5% [at 17.1 µM, percent relative to cAMP agonist control] | Potency [5] | activity change, negative = inhibition [6] -7.87% [at 30.8 µM] | activation [7] 12.5% [at 30.8 µM]

COC(=O)[C@@H](NC(=O)Nc1ccc2c(c1)OCCO2)C(C)C
inactive: Potency [2] | Potency [3] | Potency [4] | Potency [5] | Potency [6] | Potency [7]

CCCc1cc2c(-c3ccccc3)cc(=O)oc2cc1OCc1ccc(C(=O)O)o1
active: Potency [2] 75.7 µM | Potency [13] 24.1 µM
-57.8%: activity [14]
inactive: Potency [3] | Potency [4] | Potency [5] | Potency [6] | Potency [7]
-42%: activity [15]
-44.4%: activity [12]

CC[C@]12c3[nH]c4cc(-c5ccco5)ccc4c3CCN1C(=O)[C@@H](CC(=O)NCCCOC)C[C@@H]2C(=O)N1CCN(C(=O)C2CC2)CC1
inactive: Potency [2] | Potency [3] | activation [4] 9.39% [at 17.1 µM, percent relative to cAMP agonist control] | Potency [5] | activity change, negative = inhibition [6] -21.4% [at 30.8 µM] | activation [7] -1.13% [at 30.8 µM]

COC(=O)c1cc(Br)c(=O)n(CCc2ccc(F)cc2)c1
inactive: activity change, negative = inhibition [8] 4.29% [at 17.2 µM] | activity change, negative = inhibition [9] -12.1% [at 17.2 µM] | outcome [10] | Potency [11] > 20.6 µM | Potency [2] | Potency [3] | Potency [4] | Potency [5] | Potency [6] | Potency [7]

C=C1CCN(C(Cc2ccccc2)C(=O)OC)S(=O)(=O)c2ccc(F)cc21 (configuration not stated)
inactive: Potency [2] | Potency [3] | activation [4] 11.5% [at 17.1 µM, percent relative to cAMP agonist control] | Potency [5] | activity change, negative = inhibition [6] 2.02% [at 30.8 µM] | activation [7] 14% [at 30.8 µM]

O=S(=O)(Nc1cc2nc3ccccc3nc2n1Cc1ccccc1)c1ccc(Cl)cc1
active: Potency [2] 9.53 µM | Potency [5] 37.9 µM
inactive: Potency [1] | Potency [3] | Potency [4] | Potency [6] | Potency [7]

N#CC(C(=O)OC1CCCCC1)c1nc2ccccc2nc1N1CCOCC1 (configuration not stated)
inactive: Potency [2] | Potency [3] | activation [4] -10.2% [at 17.1 µM, percent relative to cAMP agonist control] | Potency [5] | activity change, negative = inhibition [6] -21.8% [at 30.8 µM] | activation [7] -0.592% [at 30.8 µM]
active: Potency [16] 10.3 µM

CSC1=NSC2=NC(=O)/C(=C/c3coc4ccccc4c3=O)C(=N)N12
inactive: Potency [2] | Potency [5] | Potency [6]
active: Potency [16] 18.3 µM | Potency [3] 89.1 µM | Potency [4] 100 µM | Potency [7] 39.8 µM

CCOC(=O)c1cc2n(c1/N=C/N(C)C)-c1ccccc1C2=O
active: Potency [16] 5.8 µM
inactive: Potency [2] | Potency [3] | activation [4] 6.24% [at 17.1 µM, percent relative to cAMP agonist control] | Potency [5] | activity change, negative = inhibition [6] 1.53% [at 30.8 µM]
